Screens deposited in PubChem BioAssay by National Center for Advancing Translational Sciences (NCATS).
DRD3 agonist: activates the human D3 dopamine receptor; actives 0.58% (n = 410,000); max activation, %; P35462; D3R DiscoveRx beta-arrestin cells, luminescence, 90 min; in the data active = max activation above about 30%; also: 0% is about no effect
Target sequence (P35462 whole entry, looked up): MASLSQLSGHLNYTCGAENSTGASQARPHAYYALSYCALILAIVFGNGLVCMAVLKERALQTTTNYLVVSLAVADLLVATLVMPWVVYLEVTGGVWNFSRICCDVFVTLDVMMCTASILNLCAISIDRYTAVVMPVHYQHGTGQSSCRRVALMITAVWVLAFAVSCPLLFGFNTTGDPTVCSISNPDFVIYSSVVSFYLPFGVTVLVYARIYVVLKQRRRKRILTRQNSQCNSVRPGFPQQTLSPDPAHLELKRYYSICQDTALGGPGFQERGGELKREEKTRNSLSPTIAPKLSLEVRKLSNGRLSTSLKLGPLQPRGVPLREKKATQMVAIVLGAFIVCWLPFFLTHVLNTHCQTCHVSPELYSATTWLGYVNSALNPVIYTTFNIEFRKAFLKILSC
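Cells at 1500/well, incubated overnight, then treated with pinned compounds (dopamine as control) for 90 min at 37 degrees C. DiscoveRx reagent added for 30 - 60 minutes at room temperature; luminescence read.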
D1 PAM: human D1 dopamine receptor positive modulation | P21728 | HEK293 TREx D1 cells, calcium flux, dopamine EC20 potentiation | potentiation, % at 10 µM | actives 0.036% (n = 360,000) | AID 504651; in the data active = potentiation above about 30%; also: 0% is about no effect
DRD3 antagonist: antagonists of human D3 dopamine receptor; AID 652054; max response, negative = inhibition, %; D3R cells, DiscoveRx beta-arrestin luminescence, antagonist mode; hits give low values; actives 2.5% (n = 360,000); P35462; in the data active = max response below about -50%; inconclusive = no clear call, values can overlap the other calls; also: % is scaled to controls: 0 for no effect and ±100 for the full control effect
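Cells expressing the human receptor were seeded at 1500 cells/well, incubated overnight at 37 degrees C in 5% CO2, then exposed to library compounds with dopamine controls for 90 minutes at 37 degrees C before luminescent detection.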
ERG Ets-DNA blk: blocks human ERG Ets domain binding to DNA; P11308; fluorescence polarization, His-ERG Ets domain / labelled DNA; Potency, µM (series often up to 76.9 µM), without a hit: at the top dose FP activity, negative = inhibition, actives largely listed as inhibitors; actives 0.028% (n = 370,000); AID 624246; active = well fitted inhibition curve with a large enough effect in the polarisation, with a control signal flat; inconclusive = small, poorly fitted or top-dose-only effect, or effect the other way, or a change in a side signal; inactive = no such curve, though single readings can be large or run the other way; the % refers to the polarisation;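 also: polarization taken with two DNA probes labelled with fluorescein and Texas red; potency is read from the fitted curve at half-maximal effect; % of control where 0% means no effect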
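His-tagged ERG Ets domain (1 uM in the protein solution; 300mM KCl, 50mM Tris-HCl, 1mM EDTA, 1mM DTT, pH 7.5) received compound, then a probe mix of 5 nM fluorescein-DNA and 100nM Texas-615-DNA. Fluorescence polarization was read for both dyes.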
D1 ag: agonists of human D1 dopamine receptor; P21728; HEK293 T-REx D1 cells, calcium flux, agonist mode; activation, % at 2 µM; actives 1% (n = 360,000); AID 504660; in the data active = activation above about 30%; also: 0% is about no effect
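Tetracycline-induced HEK293 TREx D1 cells, force-coupled to calcium signalling, were dye-loaded with a no-wash calcium kit. Compound was pin-added after a 10 s baseline. Fluorescence was read kinetically at 1 cycle/s for 180 s, with calcium rises flagged as agonism.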
D1 antag: antagonists of human D1 dopamine receptor. HEK293 TREx D1 cells, calcium flux, dopamine EC80; hits give low values. activity change, negative = inhibition, % at 10 µM. actives 3.2% (n = 360,000). AID 504652; in the data active = activity change below about -30%; also: % is scaled to controls: 0 for no effect and ±100 for the full control effect
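Tetracycline-induced HEK293 Trex D1 cells, force-coupled to calcium, dye-loaded; compounds added and read 180 s, then EC80 dopamine added and calcium flux tracked kinetically another 180 s.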
* = called active by the depositor; u = inconclusive; x = no result shown. Compounds with a hit are over-represented: about 6.1% of the library has one in this group of screens.

SMILES	DRD3 agonist	D1 PAM	DRD3 antagonist	ERG Ets-DNA blk	D1 ag	D1 antag
CC(=O)Nc1cccc(-c2ccnc3c2CC(C(=O)Nc2ccc4c(c2)OCO4)O3)c1 (stereo not drawn)	-15	x	-55*	x	x	x
CC(=O)Nc1ccc(NC(=O)C2Cc3c(-c4ccco4)ccnc3O2)cc1 (stereo not drawn)	-8	x	-61*	x	x	x
CCOC(=O)N1CCN(c2cc(NCCC(=O)O)c3c4c(onc24)-c2ccccc2C3=O)CC1	-7	3	-77*	u	2	13
COc1ccccc1N1CCN(C2CCCN(Cc3cccc(O)c3)C2)CC1 (stereo not drawn)	-20	1	-10	-2%	-1	-50*
Cc1ccc(Cl)cc1N1CCN(C(=O)C2CCN(Cc3nc(-c4cccc(Cl)c4)oc3C)CC2)CC1	-8	-1	x	-2%	1	0
COc1ccc(NS(=O)(=O)c2ccc3c(c2)NC(=O)CCS3)cc1Cl	-2	4	-5	1%	5	-39*
Cc1ccc(C)c(S(=O)(=O)N2CCN(C(=O)CCc3c[nH]c4ccccc34)CC2)c1	-3	-5	7	3%	1	-35*
CC(=O)CCC(=O)NC1CCCc2c1cnn2-c1ccc(C(C)(C)C)cc1 (stereo not drawn)	29	-3	28	11%	12	-37*
Cc1cc(C)n2c(Nc3c(C)cccc3C)c(-c3ccccn3)nc2n1	-12	x	-70*	x	x	x
CCCCCN(C(=O)CCC(=O)OCC(=O)N(CC#N)c1ccccc1)c1c(N)n(CCCC)c(=O)[nH]c1=O	0	-4	-54*	-1%	1	21
CN(C)CCCC(C)(O)C(Cc1ccccc1)c1ccccc1 (stereo not drawn)	-18	-7	-58*	-4%	6	20
O=C(O)c1ccccc1NC(=O)N1c2ccccc2Sc2ccccc21	-7	2	x	3%	-2	-25
FC(F)(F)c1cnc(NNC(=S)Nc2ccccc2Cl)c(Cl)c1	-17	-5	-75*	3%	26	-33*
COCCNCCCOc1ccc(Cl)cc1Br	-4	-1	-78*	5%	10	5
CCN(CC)C(=O)c1sc2nc(-c3cccs3)cc(-c3cccs3)c2c1N	3	3	1	2%	7	-14
COc1ccccc1C1CCN(Cc2cccc3ccccc23)CC1	-47	-10	-10	-15%	3	3
CCN1CCCC1CNc1ccc(S(C)(=O)=O)cc1[N+](=O)[O-] (stereo not drawn)	-18	-7	-54*	-5%	1	6
Cc1cc(C(=O)NCc2ccccc2Cl)c2c(C)nn(-c3cccc(F)c3)c2n1	22	0	x	0%	6	-7
Cn1c(=O)[nH]c(=O)c2c1nc(Br)n2CCCSc1nc2ccccc2o1	1	-5	17	4%	10	-19
COc1nnc(-c2ccc(N3CCOCC3)c(NC(C)=O)c2)c2ccccc12	-8	-4	-52*	1%	-1	6
CN(C)CCN1CCN(C2CN(C3CCCCC3)S(=O)(=O)C2)CC1 (stereo not drawn)	1	x	u	x	x	x
Cc1ccc(NC(=S)NCCC(c2ccccc2)c2ccccc2)c(C)c1	-2	0	-67*	2%	4	-10
O=C(Nc1cccc2ccccc12)N1CCCN(c2c(Cl)cncc2Cl)CC1	-5	-1	10	11%	0	8
CC1C/C(=N/N=C2/NC(=O)CS2)CC(C)(C)C1 (stereo not drawn)	2	-2	19	1%	0	-10
CCOC(=O)CN1C(=O)NC2(CCCc3ccccc32)C1=O (stereo not drawn)	-15	1	-68*	0%	2	-5
SMILES	DRD3 agonist	D1 PAM	DRD3 antagonist	ERG Ets-DNA blk	D1 ag	D1 antag
Cc1ccc(OCCN2CCN(C(=O)CCC(=O)Nc3nnc(CC(C)C)s3)CC2)cc1	72*	-4	10	1%	10	-11
COc1ccccc1-n1cc(C(=O)NCC(=O)N2CCN(Cc3ccccc3)CC2)c2ccccc2c1=O	-3	0	3	-3%	0	-21
Cn1cc(C(=O)NCN2CCCCC2)c2ccccc21	-9	-4	0	44%	2	-40*
CC(C)/C=C/CN1CCCC(N2CCN(c3cccc(Cl)c3)CC2)C1 (stereo not drawn)	-23	-7	-15	1%	6	-37*
O=S(=O)(c1cc(Cl)ccc1Cl)N1CCNCC1	0	8	-4	-13%	2	2
CCc1cc(=O)[nH]c(SCC(=O)N2CCC(Cc3ccccc3)CC2)n1	-20	1	-59*	-4%	2	9
Cn1ccc2c(-c3ccc(F)cc3)cc3c(c21)C1CCC3C1 (stereo not drawn)	9	x	9	x	x	x
O=C(CSc1ncnc2ccccc12)N1CCCC1	0	-4	-19	3%	0	-74*
Cc1ccc(-c2nc(N)sc2C)cc1	0	-1	0	-4%	1	7
COC(=O)C1CCN(Cc2ccc(C)cc2)CC1	0	-7	u	-6%	1	10
CCCCCC(=O)Nc1cccc(S(=O)(=O)NC2=NCCCCC2)c1	-1	2	-12	-16%	1	-24
O=C(O)CCCN1C(=O)/C(=C/c2ccc(-c3nc4ccccc4s3)o2)SC1=S	-1	11	-82*	-3%	53*	56
CC(=O)c1ccc(N(C(=O)CNC(=O)c2ccco2)C(C(=O)NC2CCCC2)c2ccco2)cc1 (stereo not drawn)	-26	-3	9	1%	1	7
CC(C)Oc1ccc(C(=O)Nc2ccc([N+](=O)[O-])cc2)cc1	2	-9	6	-5%	36*	-15
CCOc1ccc(NS(=O)(=O)c2ccc(C(=O)N3CCN(c4ncccn4)CC3)cc2)cc1	2	4	15	-2%	21	-5
CNCCCN1c2ccccc2CCc2ccccc21	-82	-5	-75*	-5%	27	3
O=C(NCC1CC1)c1onc(CSc2nc3ccccc3[nH]2)c1C(=O)NCC1CC1	0	-1	-8	-16%	3	-21
OC[C@@H]1[C@@H](c2ccc(F)cc2)C(c2ccccc2)=NN1c1ccccc1	17	x	2	7%	x	x
Cc1ccc(S(=O)(=O)c2nc(-c3ccccc3)oc2SCC(=O)NC2CCCCC2)cc1	64*	1	x	2%	0	6
COc1ccc(C(=O)c2sc(Nc3cccc(OC)c3)c(C(=O)Nc3cccc(C)c3C)c2N)cc1	-6	7	-18	2%	71*	-51*
CSc1ccc(CN(C)CC(=O)Nc2ccccc2Br)cc1	-9	1	0	-5%	3	-41*
